TROY signal inh – TROY signaling inhibition | inhibition, % at 10 µM | Q293 LMP1-TROYcd NF-kB luciferase reporter, 4 h | AID 1347056 | actives 0.98% (n = 360,000);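 active = compounds whose plate-normalised and pattern-corrected inhibition of the luciferase reporter signal at the single screening dose is 50% or more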
EBV LMP1 NFkB – Epstein-Barr LMP1 NF-kappaB reporter inhibition; inhibition, % at 12.5 µM; actives 0.69% (n = 350,000); LMP1-induced NF-kappaB luciferase reporter cells, luminescence; in the data active = inhibition above about 41%
TWEAK Fn14 block – inhibitors of TWEAK-Fn14 interaction signaling | inhibition, % at 10 µM | TWEAK-stimulated Fn14 reporter cells, luciferase luminescence, 8 h | AID 1159606 | actives 2% (n = 360,000); in the data active = inhibition above about 50%
LGR2 inh – Drosophila LGR2 receptor signaling inhibition. inhibition, % at 9.99 µM. actives 0.35% (n = 380,000). HEK293 LGR2, CRE-luciferase, bursicon-stimulated, 4 h;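 active = drop in luminescence signal, shown as inhibition above about 50% in the replicate tests, limit read from the data, passing the limit was not always enough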;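 also: agonist challenge used bursicon conditioned medium at about half maximal strength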
EWS-Fli inh – inhibitors of EWS/Fli oncoprotein transcriptional activity. A673 NR0B1-luciferase reporter, viability-normalised. inhibition, % at 12.6 µM. actives 0.67% (n = 350,000). AID 651661;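 active = mean inhibition of at least 50% after viability correction, with every replicate also passing that limit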;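 also: firefly luciferase signal divided by Alamar Blue viability fluorescence both relative to DMSO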
PAX8 reporter – PAX8 transcriptional activity inhibition; RMG-I TPO-luciferase reporter, SteadyGlo, 24 h; inhibition, % at 12.6 µM; actives 1.2% (n = 360,000); AID 652154;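 active = mean replicate inhibition at least 60% with every replicate also reaching 60%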;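 also: luciferase light reporting Pax8 driven TPO promoter activity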
DNA binding – small molecule DNA binding by fluorescence polarization. AC35, µM (series often up to 68 µM). salmon sperm DNA acridine orange fluorescence polarization. shares compounds with EWS-Fli inh. actives 2% (n = 640);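 active = fitted curve reaches a 35% signal fall AC35 below twice the sample's top valid tested dose, actives reach about 48 µM in these data; inactive = the rest, including activity in the rising direction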;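 also: lower polarization ratio signals compound binding to DNA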
Large screens that a line does not name were inactive (follow-up assays come after a bar, where shown). Rows were chosen to be rich in hits. Some 3.1% of all compounds tested hit in one or more screens of this group.

CC/C=C/CC(=O)N[C@@H](c1ccccc1)[C@@H](O)C(=O)O[C@H]1C[C@@]2(O)[C@@H](OC(=O)c3ccccc3)C3[C@](C)(C(=O)[C@H](OC(C)=O)C(=C1C)C2(C)C)[C@@H](O)C[C@H]1OC[C@@]31OC(C)=O (some centres undefined)	none (no result: LGR2 inh, PAX8 reporter)
CC12CCC3C(CCC4(O)CC(O)CCC34C=NO)C1(O)CCC2C1=COC(=O)C1 (centres undefined)	EBV LMP1 NFkB 62, TWEAK Fn14 block 76, EWS-Fli inh 74, PAX8 reporter 109 (no result: LGR2 inh) | DNA binding inactive
Cc1cc(C)cc(N2C(=O)NC(=O)/C(=C\C=C\c3ccco3)C2=O)c1	EWS-Fli inh 61, PAX8 reporter 66 | DNA binding inactive
O=C(O)[C@H]1[C@H](CO)[C@H]2Cn3c(ccc(-c4ccncc4)c3=O)[C@@H]1N2C(=O)C1CC1	none (no result: TROY signal inh, EBV LMP1 NFkB, TWEAK Fn14 block)
C[C@]12CCC3C(CCC4=CC(O)CC[C@@]43/C=N/O)C1(O)CCC2C1=CC(=O)OC1 (some centres undefined)	TWEAK Fn14 block 84, LGR2 inh 82, EWS-Fli inh 69, PAX8 reporter 109 | DNA binding inactive
O=C1NC(=O)N(Cc2ccc(F)cc2)C(=O)/C1=C\C=C\c1ccco1	EWS-Fli inh 55 | DNA binding inactive
C[C@]12CC[C@H]3[C@@H](CC[C@]4(O)C[C@@H](O)CC[C@]34C=O)[C@@]1(O)CC[C@@H]2C1=CC(=O)OC1	TWEAK Fn14 block 75, LGR2 inh 84, EWS-Fli inh 79, PAX8 reporter 111 | DNA binding inactive
C[C@H]1[C@H](OC(=O)CCC(=O)NCc2ccc(C(=O)O)cc2)O[C@@H]2O[C@@]3(C)CC[C@H]4[C@H](C)CC[C@@H]1C24OO3	none (no result: LGR2 inh, EWS-Fli inh, PAX8 reporter)
Cc1cc2c(C(C)C)c(O)c(O)c(C=O)c2c(O)c1-c1c(C)cc2c(C(C)C)c(O)c(O)c(C=O)c2c1O	TROY signal inh 66, TWEAK Fn14 block 102, EWS-Fli inh 58, PAX8 reporter 104 (no result: EBV LMP1 NFkB) | DNA binding inactive
O=C1NC(=O)N(c2ccccc2)C(=O)/C1=C\C=C\c1ccccc1	TWEAK Fn14 block 67, EWS-Fli inh 58 | DNA binding inactive
Cc1ccc(-c2cc(-c3ccc(C)cc3)[n+](-c3ccc(C(=O)[O-])cc3)c(-c3ccc(C)cc3)c2)cc1	none
COc1ccc(-n2nnnc2C(c2ccnc3ccccc23)N2CCC(n3c(=O)[nH]c4ccccc43)CC2)cc1 (centres undefined)	none (no result: EBV LMP1 NFkB)
